Measured values: PubChem BioAssay (NCI)
Values joined by “and” are separate entries in the source; they are usually repeats but may differ in a detail not shown here. Equal entries are not always repeated. This is part of a sample that, as a whole, favours compounds with a hit. Of some 83,000 tested, about 20% had one in any assay.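 Interpretation: 100, growth as untreated; towards 0, rising growth inhibition; 0, no net growth; 0 to -100, cell death. Compounds scoring below 10 were considered active.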 Active and inactive are the calls of the source.

How the values were obtained:
Experiment in all cases: NCI-60 one-dose screen, 48 h (100 = growth as untreated, 0 = no growth, -100 = all killed)
Details in all cases: 10 µM unless noted
[1] = tested on: T-47D breast
[2] = tested on: BT-549 breast
[3] = tested on: MDA-MB-435 melanoma
[4] = tested on: SW-620 colon
[5] = tested on: MCF7 breast
[6] = tested on: HCT-116 colon
[7] = tested on: HCC-2998 colon
[8] = tested on: KM12 colon

## CC/C=C\C/C=C\C[C@H](O)C/C=C1/C(=O)C=C[C@@H]1C/C=C\CCCC(=O)OC
[1]
  growth: 4.23% (active)
[2]
  growth: -14.9% (active)
[3]
  growth: -16.4% (active)
[4]
  growth: -46.3% (active)
[5]
  growth: 2.32% (active)
[6]
  growth: -63.8% (active)
[7]
  growth: -83.9% (active)
[8]
  growth: -71.6% (active)

## CC[C@H](C)[C@H](NC(=O)[C@H](CCCCN)NC(=O)[C@H](CCCCN)NC(=O)[C@@H](NC(=O)[C@@H](NC(=O)[C@@H](N)Cc1cnc[nH]1)[C@@H](C)CC)[C@@H](C)CC)C(=O)N[C@@H](CCCNC(=N)N)C(=O)N[C@H](C(=O)N[C@@H](Cc1c[nH]c2ccccc12)C(=O)N[C@@H](Cc1ccc(O)cc1)C(=O)N[C@@H](CCCNC(=N)N)C(=O)N[C@@H](CCCCN)C(=O)N[C@@H](C)C(=O)N[C@@H](Cc1c[nH]c2ccccc12)C(=O)N[C@@H](Cc1cnc[nH]1)C(=O)N[C@H](C(=O)N[C@@H](CC(C)C)C(=O)NCC(=O)N[C@@H](CCCCN)C(=O)N[C@H](C(N)=O)C(C)C)C(C)C)[C@@H](C)O
[1]
  growth: -56.4% (active)
[2]
  growth: 41.9% (inactive)
[3]
  growth: 23.6% (inactive)
[4]
  growth: 44.2% (inactive)
[5]
  growth: -67.9% (active)
[6]
  growth: 45.1% (inactive)
[7]
  growth: 25.7% (inactive)

## COc1ccc(Nc2nn3c(SCC(=O)c4ccc(C)cc4)nnc3s2)cc1
[1]
  growth: 73.2% (inactive)
[2]
  growth: 92.2% (inactive)
[3]
  growth: 105% (inactive)
[4]
  growth: 98.1% (inactive)
[5]
  growth: 91.8% (inactive)
[6]
  growth: 106% (inactive)
[7]
  growth: 111% (inactive)
[8]
  growth: 97.3% (inactive)

## COc1cc(F)c(/C=C/c2cc(/C=C/c3cc(OC)c(OC)cc3F)n(-c3cc(F)cc(F)c3)n2)cc1OC
[1]
  growth: 64% (inactive)
[2]
  growth: 75.5% (inactive)
[3]
  growth: -4.07% (active)
[4]
  growth: 0.82% (active)
[5]
  growth: 8.88% (active)
[6]
  growth: 100% (inactive)
[7]
  growth: 85.5% (inactive)
[8]
  growth: 27.9% (inactive)

## COc1ccc(-c2cc(-c3cccnc3)nc3sc4c(Cl)nnnc4c23)cc1OC
[1]
  growth: 63.6% (inactive)
[2]
  growth: 99.9% (inactive)
[3]
  growth: 104% (inactive)
[4]
  growth: 50.2% (inactive)
[5]
  growth: 43.8% (inactive)
[6]
  growth: 94.8% (inactive)
[7]
  growth: 115% (inactive)
[8]
  growth: 95.1% (inactive)

## CC(=O)OC[C@]12CCC(C)(C)C=C1[C@H]1CC[C@@H]3[C@@]4(C)CCCNC(C)(C)[C@@H]4CC[C@@]3(C)[C@]1(C)CC2
[1]
  growth: 51.8% (inactive)
[2]
  growth: 63.8% (inactive)
[3]
  growth: 29.7% (inactive)
[4]
  growth: 49.9% (inactive)
[5]
  growth: 46.6% (inactive)
[6]
  growth: 34.1% (inactive)
[7]
  growth: 49% (inactive)
[8]
  growth: 25.5% (inactive)

## COc1ccc(/C(C)=C(\c2ccc(OCCN3CCOCC3)cc2)c2ccc(OC(=O)C3CCCCC3)cc2)cc1
[1]
  growth: 77.9% (inactive)
[2]
  growth: 112% (inactive)
[3]
  growth: 105% (inactive)
[4]
  growth: 102% (inactive)
[5]
  growth: 75.4% (inactive)
[6]
  growth: 105% (inactive)
[7]
  growth: 107% (inactive)
[8]
  growth: 98.1% (inactive)

## COc1ccc(/C=N/C2=C(C#N)C(c3ccccc3)c3c(ccc4ccccc34)O2)cc1 (configuration not stated)
[1]
  growth: 36.3% (inactive)
[2]
  growth: 35.7% (inactive)
[3]
  growth: -59.2% (active)
[4]
  growth: 29.4% (inactive)
[5]
  growth: 15.4% (inactive)
[6]
  growth: 24.8% (inactive)
[7]
  growth: 48.8% (inactive)

## C=C(C)[C@@H]1CC[C@]2(C(=O)O)CC[C@]3(C)[C@H](CC[C@@H]4[C@@]5(C)CCC(N)C(C)(C)[C@@H]5CC[C@]43C)[C@@H]12 (some centres not stated)
[1]
  growth: -4.16% (active)
[2]
  growth: 101% (inactive)
[3]
  growth: -51% (active)
[4]
  growth: 16.3% (inactive)
[5]
  growth: 2.48% (active)
[6]
  growth: 2.64% (active)
[7]
  growth: 23.8% (inactive)

## O=C1/C(=C/c2ccc(F)c(F)c2)CN(C(=O)C(Cl)Cl)C/C1=C\c1ccc(F)c(F)c1
[1]
  growth: -46.2% (active)
[2]
  growth: -98% (active)
[3]
  growth: -94.8% (active)
[4]
  growth: -67.6% (active)
[5]
  growth: -55.2% (active)
[6]
  growth: -98.9% (active)
[7]
  growth: -83.4% (active)

## O=C1/C(=C/c2ccc(-c3cccc(C(F)(F)F)c3)o2)SC(=S)N1CCc1ccc(O)cc1
[1]
  growth: 53.8% (inactive)
[2]
  growth: 75.7% (inactive)
[3]
  growth: 52.6% (inactive)
[4]
  growth: 86.1% (inactive)
[5]
  growth: 84.9% (inactive)
[6]
  growth: 76% (inactive)
[7]
  growth: 107% (inactive)
[8]
  growth: 54.9% (inactive)

## COc1ccc(-c2cc(-c3cc(OC)c(OC)c(OC)c3)c(C#N)c(=O)n2CCCCC(=O)O)cc1
[1]
  growth: 72.6% (inactive)
[2]
  growth: 102% (inactive)
[3]
  growth: 80.2% (inactive)
[4]
  growth: 98% (inactive)
[5]
  growth: 93.2% (inactive)
[6]
  growth: 94.1% (inactive)
[7]
  growth: 105% (inactive)
[8]
  growth: 94.6% (inactive)

## O=C(/C=C/c1ccc(F)cc1)Nc1ncc(Cc2ccc(F)cc2)s1
[1]
  growth: 28% (inactive)
[2]
  growth: 67.3% (inactive)
[3]
  growth: -48.2% (active)
[4]
  growth: 25.3% (inactive)
[5]
  growth: 17.9% (inactive)
[6]
  growth: 29.4% (inactive)
[7]
  growth: 26.5% (inactive)
[8]
  growth: 20.9% (inactive)

## O=C(/C=C/c1ccc(Cl)s1)c1ccc(Cl)s1
[1]
  growth: 88.8% (inactive) and 96.9% (inactive)
[2]
  growth: 103% (inactive)
[3]
  growth: 87.8% (inactive)
[4]
  growth: 99.7% (inactive) and 95.2% (inactive)
[5]
  growth: 59.3% (inactive) and 60.5% (inactive)
[6]
  growth: 68.2% (inactive) and 85.8% (inactive)
[7]
  growth: 98.8% (inactive) and 102% (inactive)
[8]
  growth: 89% (inactive) and 95.9% (inactive)

## O=C1C(Nc2ccc(Cl)cc2)=C(I)C(=O)c2ncccc21
[1]
  growth: -34.2% (active)
[2]
  growth: 53.3% (inactive)
[3]
  growth: -80.5% (active)
[4]
  growth: -27% (active)
[5]
  growth: -34.3% (active)
[6]
  growth: -57.3% (active)
[7]
  growth: 79.5% (inactive)
[8]
  growth: 39.8% (inactive)

## Nc1ncnc2c1C(c1ccc([N+](=O)[O-])cc1)c1sc3c(F)cccc3c1O2 (configuration not stated)
[1]
  growth: 71.7% (inactive)
[2]
  growth: 111% (inactive)
[3]
  growth: 101% (inactive)
[4]
  growth: 98.3% (inactive)
[5]
  growth: 21.9% (inactive)
[6]
  growth: 101% (inactive)
[7]
  growth: 115% (inactive)
[8]
  growth: 92.8% (inactive)

## O=c1oc2c(Br)cc(Br)cc2cc1-c1cc(-c2ccc(-c3cc(-c4cc5cc(Br)cc(Br)c5oc4=O)nc(-c4cc5cc(Br)cc(Br)c5oc4=O)c3)cc2)cc(-c2cc3cc(Br)cc(Br)c3oc2=O)n1
[1]
  growth: 98.9% (inactive)
[2]
  growth: 112% (inactive)
[3]
  growth: 114% (inactive)
[4]
  growth: 100% (inactive)
[5]
  growth: 98% (inactive)
[6]
  growth: 99.3% (inactive)
[7]
  growth: 102% (inactive)
[8]
  growth: 96.1% (inactive)

## Cc1cnc(C(=O)NNc2nc3sc4c(c3c(=O)[nH]2)C(C)CCC4)cn1 (configuration not stated)
[1]
  growth: 30.4% (inactive)
[2]
  growth: 39.5% (inactive)
[3]
  growth: 31.4% (inactive)
[4]
  growth: 35.3% (inactive)
[5]
  growth: 13.9% (inactive)
[6]
  growth: 22.5% (inactive)
[7]
  growth: 11.1% (inactive)
[8]
  growth: 17.5% (inactive)

## CCOC(=O)C(=Cc1ccc(C#N)cc1)C(=O)OCC
[1]
  growth: 9.64% (active)
[2]
  growth: 47.3% (inactive)
[3]
  growth: 8.84% (active)
[4]
  growth: 0.79% (active)
[5]
  growth: 12.3% (inactive)
[6]
  growth: -13.1% (active)
[7]
  growth: 78.7% (inactive)
[8]
  growth: 29.8% (inactive)

## C=C1C(=O)O[C@H]2[C@H]1CC/C(COC(=O)NCc1ccc(Cn3c(=O)sn(CCCI)c3=O)cc1)=C\CC[C@@]1(C)O[C@@H]21
[1]
  growth: 8.47% (active)
[2]
  growth: 40.8% (inactive)
[3]
  growth: 17.5% (inactive)
[4]
  growth: -42.9% (active)
[5]
  growth: 4.45% (active)
[6]
  growth: -52% (active)
[7]
  growth: 104% (inactive)
[8]
  growth: 100% (inactive)

## Cc1ccc(NC(=O)c2ccc(CN3CCN(C)CC3)cc2)cc1Nc1nccc(-c2cccnc2)n1
[1]
  growth: 81.4% (inactive) and 57.8% (inactive)
[2]
  growth: 105% (inactive) and 61.1% (inactive)
[3]
  growth: 92.6% (inactive) and 77.7% (inactive)
[4]
  growth: 110% (inactive) and 88.6% (inactive)
[5]
  growth: 91.9% (inactive) and 55.7% (inactive)
[6]
  growth: 81.4% (inactive) and 55.1% (inactive)
[7]
  growth: 122% (inactive) and 96.8% (inactive)
[8]
  growth: 107% (inactive) and 69% (inactive)

## COc1ccc(Cn2cc(C(=O)Nc3cccnc3Nc3ccccc3)nn2)cc1
[1]
  growth: 91.7% (inactive)
[2]
  growth: 86.9% (inactive)
[3]
  growth: 96.5% (inactive)
[4]
  growth: 112% (inactive)
[5]
  growth: 91% (inactive)
[6]
  growth: 103% (inactive)
[7]
  growth: 88.5% (inactive)
[8]
  growth: 97.8% (inactive)

## c1ccc(Cc2cccc[n+]2C(c2ccccc2)c2ccccc2)cc1
[1]
  growth: 3.66% (active)
[2]
  growth: 29.8% (inactive)
[3]
  growth: 40% (inactive)
[4]
  growth: 81.2% (inactive)
[5]
  growth: 34.6% (inactive)
[6]
  growth: 49.2% (inactive)
[7]
  growth: 40.7% (inactive)
[8]
  growth: 42.4% (inactive)

## CC1=CC=C(NC(=O)/C=C/c2ccccc2)CC1Nc1nccc(-c2cccnc2)n1 (configuration not stated)
[1]
  growth: 48.1% (inactive)
[2]
  growth: 74.5% (inactive)
[3]
  growth: -48.5% (active)
[4]
  growth: 27% (inactive)
[5]
  growth: 18% (inactive)
[6]
  growth: 14.5% (inactive)
[7]
  growth: 70.5% (inactive)
[8]
  growth: 26.4% (inactive)

## CN1CCN(C(=O)OCc2nc3c(N4CCOCC4)nc(Cl)nc3n2C)CC1
[1]
  growth: -29.3% (active)
[2]
  growth: -84.2% (active)
[3]
  growth: -55.4% (active)
[4]
  growth: -84.9% (active)
[5]
  growth: -45.9% (active)
[6]
  growth: -88.5% (active)
[7]
  growth: -9.16% (active)
[8]
  growth: 15.5% (inactive)

## COc1ccccc1/C=C/C(=O)/C=C/c1ccccc1OC
[1]
  growth: -41.1% (active) and 4.16% (active)
[2]
  growth: -51.9% (active) and -30.6% (active)
[3]
  growth: -30.8% (active)
[4]
  growth: -27.1% (active) and -20% (active)
[5]
  growth: 5.62% (active) and 17.9% (inactive)
[6]
  growth: -81.7% (active) and -87.1% (active)
[7]
  growth: -84% (active) and 2.03% (active)
[8]
  growth: -60% (active) and -45.2% (active)

## Nc1nc(N)c2c(n1)NC(c1cccc(Nc3ccnc4cc(C(F)(F)F)ccc34)c1)CC(c1ccc(F)cc1)=N2 (configuration not stated)
[1]
  growth: 68.3% (inactive)
[2]
  growth: 100% (inactive)
[3]
  growth: -24.7% (active)
[4]
  growth: 26.4% (inactive)
[5]
  growth: 16.7% (inactive)
[6]
  growth: 22.4% (inactive)
[7]
  growth: 54% (inactive)
[8]
  growth: 30.2% (inactive)
